Screening data as filed in PubChem.
Pf growth 96h – P. falciparum growth inhibition at 96 hours | Potency, µM (highest dose often 28.7 µM), actives largely listed as inhibitors | P. falciparum luciferase reporter growth, 96 h | AID 504834 | 320,000 compounds, 6.9% hits
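P. falciparum expressing integrated firefly luciferase grown in erythrocytes (2% hematocrit, 0.05% parasitemia final) with compounds for 96 hours at 37 C, 5% CO2. Growth inhibition read as loss of luminescence after adding luciferase detection reagent.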
SARS PLP yeast – blocks SARS-CoV papain-like protease in a yeast assay | 330,000 compounds, 0.19% hits | Potency, µM (doses to about 32.9 µM), usual class: activators | S. cerevisiae expressing SARS-CoV PLpro, growth rescue; calls by dose curve; note: nearly all actives have a fitted effect of over 55% in size
Cycloheximide cs – counter-screen for Shiga toxin inhibitors: cycloheximide protein synthesis inhibition. cell reporter, cycloheximide protein synthesis inhibition counterscreen. max response, %. 300,000 compounds, 12% hits. AID 2314; in the data active = max response mostly above about 13%, no sharp cut-off; inactive = mostly below about 14%; note: read at 38.3 µM for the half of the compounds with a filed dose
Shiga toxin inh – inhibitors of Shiga toxin in Vero cells. 290,000 compounds, 9.2% hits. inhibition, % at 38.7 µM. Vero cells, Shiga toxin protein synthesis inhibition reporter; in the data active = inhibition mostly above about 28%, no sharp cut-off; inactive = mostly below about 43%
Pf growth 48h – P. falciparum growth inhibition at 48 hours (one generation); P. falciparum luciferase growth in erythrocytes, 48 h; Potency, µM (top dose mostly 28.7 µM), hits mostly inhibitors; 310,000 compounds, 5.9% hits; AID 504832
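Luciferase-expressing P. falciparum in infected erythrocytes (2% hematocrit, 0.1% parasitemia final) in RPMI 1640/0.5% Albumax were exposed to compound for 48 hours at 37 C, 5% CO2; growth read as luminescence.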
NS1 function inh – inhibitors of influenza NS1 protein function; Potency, µM (doses to about 46.1 µM); 270,000 compounds, 0.4% hits; AID 2326; calls by dose curve; note: actives are rising curves; nearly all actives have a fitted effect of over 50% in size
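OD600 was taken as the measure of yeast growth restored by compound in an NS1-expressing S. cerevisiae strain. Cells had been washed out of glucose medium and diluted 1:100 into galactose -URA medium, pH 6.0.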
A number is an active result; 0 = inactive; ? = inconclusive; - = not tested or not shown; [ ] = remark or other dose. Sampled rows, rich in hits. Any-hit rate of the full collection: about 21%. Unless noted, calls come from the whole dose curve; as a rule, active = well fitted inhibition curve with a large enough effect; inconclusive = small, poorly fitted or top-dose-only effect, or another doubt; inactive = no such curve, though single readings can be large or run the other way.

SMILES	Pf growth 96h	SARS PLP yeast	Cycloheximide cs	Shiga toxin inh	Pf growth 48h	NS1 function inh
Cc1oc(-c2ccc3c(c2)OCCO3)cc1C(=O)O	?	0	0	0	?	0
CCOC(=O)Nc1ccc(C)cc1Br	0	0	0	0	0	0
O=C1N(c2ccc(Cl)cc2)C(c2cccnc2)N2CCCN12 (stereo not given)	?	0	0	108	0	-
CC(=O)N(/N=C/c1ccc([N+](=O)[O-])o1)c1nc2ccccc2c(=O)n1-c1ccccc1	0	0	0	0	0	0
Cc1ccc(C(=O)NC(c2ccccc2)C(Cl)Cl)cc1 (stereo not given)	?	0	15.2	0	0	0
CCn1c(/C=C/c2cc[n+](C)cc2)nc2ccccc21	?	0	0	0	?	0
CCOC(=O)c1c(NC(=S)N2CCN(C)CC2)sc2c1CCN(C(=O)OCC)C2	12µM	0	0	0	13µM	0
Cc1ccc2cc(CCNC(=O)CCCc3ccccc3)c(=O)[nH]c2c1C	?	0	0	0	0	0
CS(=O)(=O)N(CC(=O)N1CCCC1)c1ccc(Cl)cc1	?	0	0	0	0	0
Cc1cc(NCc2ccco2)n2ncnc2n1	?	0	0	0	0	0
CCCCn1c(CNC(=O)C23CC4CC(CC(C4)C2)C3)nnc1SCC(=O)Nc1nnc(C)s1	0	0	0	0	0	0
COc1c2c(nc3occc13)C(CCC(C)(C)O)(OC)C(O)CC2 (stereo not given)	?	0	0	0	0	0
Cc1ccc(CSCC(=O)Nc2ccccc2F)cc1	0	0	25	68	0[5.75 µM]	-
O=C(COC(=O)/C=C/c1ccc(Br)o1)NCCCN1CCCC1=O	0	0	0	0	0	-
Cc1cc(C)cc(OCCNC(=O)CCc2ccccc2)c1	?	0	0	-	0	0
C/C(=N\NC(=O)CCn1nnc2ccccc21)c1ccco1	0	0	19	0	0	0
Cc1cc([N+](=O)[O-])c(C)c(Br)c1C	-	-	-	-	-	0
CC(C)CCC(CC(C)O)c1n[nH]c(=S)n1-c1ccccc1 (stereo not given)	2.33µM	0	0	0	0	0
Cc1cc(N=NC(=O)c2ccccc2)ccc1O	0	0	0	0	0	0
CCCCN(C)CCNC(=O)c1cc2c(-c3ccccc3F)nn(C)c2s1	0	0	0	0	?	0
COc1ccc([N+](=O)[O-])cc1NC(=O)c1ccc(Br)s1	0	0	0	0	0	-
COc1ccccc1N1CCN(C2CCN(S(=O)(=O)c3ccc4ccccc4c3)CC2)CC1	?	0	0	0	13µM	0
COc1cc2ncnc(N[C@H](C)c3ccccc3)c2cc1OC	13µM	0	0	0	?	0
O=C1COc2ccc(C(=O)COC(=O)CNC(=O)C3CCCCC3)cc2N1	0	0	0	0	0	0
CCCN(CCC)C1=CC(=[N+]2CCCC2)CC(C)(C)C1	0.33µM	0	0	0	1.5µM	0
SMILES	Pf growth 96h	SARS PLP yeast	Cycloheximide cs	Shiga toxin inh	Pf growth 48h	NS1 function inh
COc1ccc(N2C(=O)CCC(C(=O)O)C2c2ccc(F)cc2)cc1 (stereo not given)	2.6µM	0	0	0	0	0
Cc1nc2c(C(=O)NCCc3ccccc3Cl)c[nH]n2c(=O)c1Cl	10µM	0	0	0	0	0
COc1ccc(Cc2nnc(SCC(=O)Nc3ccc(N4CCOCC4)cc3)n2C)cc1	0	0	0	0	?	0
Cc1ccc(C(=O)N(Cc2cccnc2)Cc2cc3cc(C)ccc3n3nnnc23)cc1	0	0	0	0	?	0
CCC(C)(C)NC(=O)C(c1ccc(F)cc1)N(Cc1ccccc1)C(=O)c1cnccn1 (stereo not given)	0	0	0	0	?	-
COc1cccc(-n2ccnc2SCC(=O)Nc2nccs2)c1	0	0	21.4	0	0	0
OCC[C@H]1C[C@@H](O)[C@H](O)[C@]2(OCCc3ccccc32)O1	0	0	-	-	?	-
Cc1cccc(NC(=O)c2cc(-c3ccc(C)s3)nc3ccccc23)n1	0	0	0	0	10µM	0
COc1ccc(/C=N/Nc2nc(C(=O)O)cs2)cc1	0	?	25	34	0	0
COC(=O)C1=C(C)N(c2cccc(OC)c2)C(=O)/C1=C\c1ccco1	?	0	17	0	?	0
CCCCNC(=O)N1CCN(c2ccnc3cc(Cl)ccc23)CC1	3.7µM	0	0	0	4.65µM	0
Cc1cc(Br)ccc1NC(=O)CN(C)C(=O)c1ccc2ccccc2n1	0	0	-	-	0	-
